# Data taken from PubChem BioAssay.
# Biological target: Neurogenic locus notch homolog protein 2 (Homo sapiens) (UniProt Q04721)
# Test: small molecules binding Notch2 protein – biochemical, small-molecule microarray, 635 nm fluorescence, stem cell growth factors, primary screen (AID 1073)
# Details: higher = more signal
# Sequence of Neurogenic locus notch homolog protein 2 (Homo sapiens) (Q04721 whole entry, looked up): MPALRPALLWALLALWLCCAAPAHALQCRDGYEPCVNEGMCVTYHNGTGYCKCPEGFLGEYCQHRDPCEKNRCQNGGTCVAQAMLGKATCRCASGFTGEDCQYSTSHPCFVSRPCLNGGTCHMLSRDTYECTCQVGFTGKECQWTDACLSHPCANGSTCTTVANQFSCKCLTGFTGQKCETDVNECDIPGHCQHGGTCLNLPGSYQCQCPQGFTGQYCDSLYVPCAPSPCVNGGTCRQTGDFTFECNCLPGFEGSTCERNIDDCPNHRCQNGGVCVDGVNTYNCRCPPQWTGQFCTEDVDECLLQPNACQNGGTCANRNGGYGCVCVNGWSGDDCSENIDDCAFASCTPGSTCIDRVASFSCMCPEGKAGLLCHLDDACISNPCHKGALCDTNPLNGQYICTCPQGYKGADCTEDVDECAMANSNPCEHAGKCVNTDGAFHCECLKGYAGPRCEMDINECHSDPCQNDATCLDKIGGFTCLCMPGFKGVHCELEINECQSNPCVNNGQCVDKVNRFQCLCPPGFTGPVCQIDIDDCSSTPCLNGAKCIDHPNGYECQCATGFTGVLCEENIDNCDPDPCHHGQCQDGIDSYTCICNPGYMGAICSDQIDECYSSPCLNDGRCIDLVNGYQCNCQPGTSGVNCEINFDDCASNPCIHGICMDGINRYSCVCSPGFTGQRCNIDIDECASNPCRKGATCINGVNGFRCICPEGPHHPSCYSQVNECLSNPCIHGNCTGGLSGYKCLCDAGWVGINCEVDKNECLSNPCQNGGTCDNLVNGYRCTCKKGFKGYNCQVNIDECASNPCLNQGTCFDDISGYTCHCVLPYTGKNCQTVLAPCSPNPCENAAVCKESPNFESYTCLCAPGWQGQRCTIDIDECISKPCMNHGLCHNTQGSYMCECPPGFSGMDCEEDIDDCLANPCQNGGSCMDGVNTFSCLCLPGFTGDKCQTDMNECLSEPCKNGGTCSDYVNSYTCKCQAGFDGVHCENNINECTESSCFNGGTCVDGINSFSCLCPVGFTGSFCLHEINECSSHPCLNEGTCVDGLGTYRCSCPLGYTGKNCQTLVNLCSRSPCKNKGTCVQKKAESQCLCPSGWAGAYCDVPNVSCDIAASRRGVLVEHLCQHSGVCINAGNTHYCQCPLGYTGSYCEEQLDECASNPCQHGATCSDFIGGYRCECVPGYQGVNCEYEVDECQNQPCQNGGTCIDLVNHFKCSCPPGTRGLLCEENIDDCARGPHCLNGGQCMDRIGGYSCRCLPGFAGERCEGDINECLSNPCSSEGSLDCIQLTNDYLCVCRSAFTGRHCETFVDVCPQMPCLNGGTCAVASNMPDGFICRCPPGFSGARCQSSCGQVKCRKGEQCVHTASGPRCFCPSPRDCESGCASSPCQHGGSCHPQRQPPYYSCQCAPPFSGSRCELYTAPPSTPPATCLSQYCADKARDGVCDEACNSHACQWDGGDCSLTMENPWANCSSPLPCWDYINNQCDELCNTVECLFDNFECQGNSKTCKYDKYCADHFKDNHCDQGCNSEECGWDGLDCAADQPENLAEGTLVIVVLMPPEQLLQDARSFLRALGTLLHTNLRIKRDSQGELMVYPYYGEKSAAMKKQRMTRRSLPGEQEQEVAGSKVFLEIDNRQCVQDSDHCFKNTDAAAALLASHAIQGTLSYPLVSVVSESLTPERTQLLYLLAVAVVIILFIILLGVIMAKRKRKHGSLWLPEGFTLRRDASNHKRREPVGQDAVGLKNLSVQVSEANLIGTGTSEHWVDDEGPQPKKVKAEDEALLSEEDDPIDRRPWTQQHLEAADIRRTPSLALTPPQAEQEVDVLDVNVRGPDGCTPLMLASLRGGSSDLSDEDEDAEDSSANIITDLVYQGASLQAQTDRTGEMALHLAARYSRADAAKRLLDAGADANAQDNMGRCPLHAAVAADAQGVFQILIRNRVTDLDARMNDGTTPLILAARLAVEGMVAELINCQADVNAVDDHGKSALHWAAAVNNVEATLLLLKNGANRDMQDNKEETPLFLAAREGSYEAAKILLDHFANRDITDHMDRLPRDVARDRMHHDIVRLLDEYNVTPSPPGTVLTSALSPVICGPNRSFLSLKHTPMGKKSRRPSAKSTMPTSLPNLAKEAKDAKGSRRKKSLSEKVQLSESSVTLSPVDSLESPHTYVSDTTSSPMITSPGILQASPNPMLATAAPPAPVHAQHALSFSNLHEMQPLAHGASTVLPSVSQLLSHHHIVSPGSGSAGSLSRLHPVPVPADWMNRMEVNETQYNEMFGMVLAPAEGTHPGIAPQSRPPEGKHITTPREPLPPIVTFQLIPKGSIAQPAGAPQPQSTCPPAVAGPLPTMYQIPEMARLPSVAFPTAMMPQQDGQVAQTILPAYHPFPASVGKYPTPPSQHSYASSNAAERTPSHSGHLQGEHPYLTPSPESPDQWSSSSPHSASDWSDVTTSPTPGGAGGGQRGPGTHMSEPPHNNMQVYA
row,Structure (SMILES),composite z-score
1,C[C@]1(C(=O)NCCN2CCOCC2)c2ccccc2C(=O)N(Cc2ccc(OC(F)(F)F)cc2)[C@H]1c1ccc(CO)cc1,-0.375
2,[N-]=[N+]=Nc1ccccc1[C@@H]1OC(c2ccc(OCCCO)cc2)=N[C@]1(CCS(=O)(=O)c1ccccc1)C(=O)NCCN1CCOCC1,1.58
3,CC(C)CN1C(=O)[C@@]2(Cc3ccccc31)c1ccccc1C(=O)N(Cc1ccccc1C(F)(F)F)[C@H]2c1ccc(CO)cc1,-0.202
4,C=CC[C@]1(C(=O)N(C)C)N=C(c2ccc(OCCCO)cc2)O[C@H]1c1ccccc1N=[N+]=[N-],1.48
5,COc1cc2c(cc1OC)CN(C(=O)[C@H]1[C@@H]3C(=O)O[C@@H](c4ccccc4)[C@@H](c4ccccc4)N3[C@@H](c3ccc(OCCO)cc3)[C@]13C(=O)Nc1ccc(C#CC4(O)CCCCCC4)cc13)CC2,1.51
6,COCCCNC(=O)[C@@H]1c2ccccc2C(=O)N(Cc2ccccc2C(F)(F)F)[C@H]1c1ccc(CO)cc1,-0.356
7,C=CC[C@]12N=C(c3ccc(OCCCO)cc3)O[C@H]1c1ccccc1N(C)C2=O,0.0523
8,CCCC[C@@H]1C[C@H]1[C@@H](NC(=O)c1cccnc1)c1ccc(-c2ccccc2)cc1,-1.71
9,C[C@@H]1ON(c2ccc(C(=O)OC(C)(C)C)cc2)[C@H](c2ccc(Br)cc2)[C@H]1C(=O)N1C(=O)OC[C@H]1Cc1ccccc1,1.52
10,CC(C)CCC[C@@H](C)[C@H]1CC[C@@]2(C)C3=C(CC[C@]12C)[C@@]1(C)CC[C@H](OC(=O)c2ccc(Br)cc2)C(C)(C)C1CC3 (stereo partly specified),0.5
11,COc1cc2c(cc1O)C(C)N(Cc1cc3c(cc1Br)OCO3)CC2 (stereo unspecified),0.511
12,COc1c(C)cc(-c2cc3c(c(Cc4ccccc4)n2)[Si](C(C)C)(C(C)C)OC3)cc1C,0.64
13,CN(C)CCCN1C(=O)[C@@]2(c3ccc([N+](=O)[O-])cc3)CC(=O)N(CC34CC5CC(CC(C5)C3)C4)[C@@H]2c2ccc(CO)cc21,-0.346
14,CO[C@H]1O[C@H](CO)[C@@H](OC(=O)Nc2ccc(C(F)(F)F)cc2)[C@H](OC(=O)Nc2ccc3c(c2)OCO3)[C@H]1OC(=O)Nc1ccc2c(c1)OCO2,1.41
15,NC(=O)NCC#Cc1ccc2c(c1)[C@]1(C(=O)N2)[C@H](C(=O)Nc2nc3ccccc3s2)[C@H]2C(=O)O[C@H](c3ccccc3)[C@H](c3ccccc3)N2[C@@H]1c1ccc(O)cc1,0.455
16,COCCOC(=O)N1C(=O)[C@@]2(c3cc(C#CC4(O)CCCCCC4)ccc31)[C@H](C(=O)N1CCCCCCC1)[C@H]1C(=O)O[C@H](c3ccccc3)[C@H](c3ccccc3)N1[C@@H]2c1ccc(OCCO)cc1,1.26
17,COC(=O)[C@@]1(Cc2ccccc2)[C@H]2c3cc(C(=O)N4CCCC4)[nH]c3C[C@H]2CN1C(=O)c1ccccc1,1.13
18,CCOC(=O)[C@H]1C/C=C/C[C@H](C(=O)OCC)C(=O)O[C@H]2[C@@H](OC)O[C@H](CO)[C@@H](OC(=O)CCc3ccccc3)[C@@H]2OC1=O,-1.08
19,Cc1ccc(F)cc1S(=O)(=O)N[C@@H]1CCN(Cc2ccc(OC(C)C)cc2)C1,-0.863
20,COCCOC(=O)N1C(=O)[C@@]2(c3cc(C#CC4=CCCCC4)ccc31)[C@H](C(=O)N1CCN(c3ncccn3)CC1)[C@H]1C(=O)O[C@H](c3ccccc3)[C@H](c3ccccc3)N1[C@@H]2c1ccc(O)cc1,1.33
21,COC(=O)C1(Cc2ccccc2)C=C2C(=C(C(C)C)C(=O)C2C)CN1 (stereo unspecified),-0.0793
22,O=C1O[C@H](c2ccccc2)[C@H](c2ccccc2)N2[C@H]1[C@@H](C(=O)O)[C@]1(C(=O)Nc3ccccc31)[C@H]2c1ccc(O)cc1,-0.844
23,COc1ccc(NC(=O)O[C@H]2[C@H](OC(=O)Nc3ccc4c(c3)OCO4)[C@@H](OC(=O)Nc3ccc4c(c3)OCO4)[C@@H](OC)O[C@@H]2CO)cc1,0.922
24,COc1c(C)cc(-c2cc3c(c(-c4ccccc4)n2)[Si](C(C)C)(C(C)C)OC3)cc1C,-0.181
25,C[C@@H](OCc1ccccc1)C1NC(=O)[C@@]23C(=O)N[C@@H](Cc4ccccc4)C2[C@H](C)[C@@]2(C)O[C@H]2C3/C=C/C/C=C\CNC(=O)CNC1=O (stereo partly specified),-1.08
26,COc1ccc([Si](C)(C)[C@@H]2[C@@H](CC(=O)N3CCC[C@H]3CO)O[C@]3(C(=O)N(Cc4ccc(N5C(=O)c6cccc7cccc5c67)cc4)c4ccccc43)[C@H]2C)cc1,0.733
